Many of the other results were omitted from the sample, so hits are more common in it than they were.
ROS inducer = raises reactive oxygen species in U2OS cancer cells; 46,000 compounds, 2% hits; U2OS ROS induction, H2DCF-DA fluorescence; ROS induction (% of piperlongumine), % at 10 µM; AID 624156; in the data active means ROS induction above about 79%, passing the limit was not always enough
Of the large screens only hits and unclear results are named; the others gave an inactive call.

COc1ccc(NC(=O)Nc2ccc3c(c2)C(=O)N([C@H](C)CO)C[C@H](C)[C@@H](CN(C)C(=O)Nc2ccc4c(c2)OCO4)OCCCC[C@@H](C)O3)cc1	none
C[C@H]1CN([C@@H](C)CO)C(=O)Cc2cc(NC(=O)Nc3ccc(F)cc3)ccc2O[C@@H]1CN(C)Cc1ccc(C(=O)Nc2ccccc2N)cc1	none
C[C@H]1CN([C@@H](C)CO)C(=O)c2cc(NC(=O)Cc3cn(C)c4ccccc34)ccc2O[C@H]1CN(C)Cc1ccc(-c2ccccc2)cc1	none
Cc1ccc(S(=O)(=O)Nc2ccc3c(c2)CC(=O)N([C@H](C)CO)C[C@@H](C)[C@@H](CN(C)S(=O)(=O)c2ccccc2)O3)cc1	none
COc1ccc(NC(=O)Nc2ccc3c(c2)C(=O)N([C@H](C)CO)C[C@H](C)[C@H](CN(C)C(=O)Nc2cccc4ccccc24)OCCCC[C@@H](C)O3)cc1	none
COc1ccc(S(=O)(=O)Nc2ccc3c(c2)CC(=O)N([C@H](C)CO)C[C@@H](C)[C@@H](CN(C)C)O3)cc1	none
C[C@H](CO)N1C[C@H](C)[C@@H](CN(C)C)Oc2ccc(NC(=O)C3CC3)cc2C1=O	none
COc1ccc(NC(=O)CN2CCN(S(=O)(=O)c3ccc(C)cc3C)CC2)cc1	none
COC(=O)C(CC#Cc1ccc2c(c1)[C@]1(C(=O)N2)[C@H](C(=O)N2CCN(c3ncccn3)CC2)[C@H]2C(=O)O[C@H](c3ccccc3)[C@H](c3ccccc3)N2[C@@H]1c1ccc(OCCO)cc1)C(=O)OC	none
C[C@@H]1CN([C@@H](C)CO)C(=O)c2cc(NS(=O)(=O)c3ccccc3)ccc2O[C@@H]1CN(C)C(=O)Nc1ccc(F)cc1	none
Cc1cc(O)c2c(c1)C(=O)C1=C(C2=O)C(O)C(O)C(O)C1O (stereo unspecified)	none
COc1ccc(NC(=O)N(C)C[C@H]2Oc3ccc(NC(=O)C4CC4)cc3CC(=O)N([C@H](C)CO)C[C@H]2C)cc1	none
N#Cc1ccc(C=NCCN2CCNC2=O)cc1	none
Cc1ccc(S(=O)(=O)N(C)C[C@@H]2Oc3ccc(NS(=O)(=O)c4ccccc4)cc3CC(=O)N([C@H](C)CO)C[C@@H]2C)cc1	ROS inducer 130
C[C@@H]1CCCCO[C@H](CN(C)C(=O)c2ccncc2)[C@@H](C)CN([C@H](C)CO)C(=O)c2cc(NS(=O)(=O)c3ccc(F)cc3)ccc2O1	none
C[C@@H]1CN([C@@H](C)CO)C(=O)c2cccc(NS(=O)(=O)c3ccccc3)c2O[C@H]1CN(C)Cc1ccc(Cl)c(Cl)c1	ROS inducer 150.8
C[C@@H]1CN([C@H](C)CO)C(=O)Cc2cc(NC(=O)Cc3cn(C)c4ccccc34)ccc2O[C@H]1CN(C)Cc1ccc(Oc2ccccc2)cc1	none
CCCc1nc(N)c(C#N)c(-c2ccccc2)c1CC	none
Cc1ccc(S(=O)(=O)Nc2ccc3c(c2)C(=O)N([C@H](C)CO)C[C@H](C)[C@@H](CN(C)Cc2ccc(Oc4ccccc4)cc2)O3)cc1	none
O=C(Nc1cc(C(=O)Nc2ccccc2O)cc(C(=O)Nc2ccccc2O)c1)c1ccccc1	ROS inducer 97.5
CNC[C@H]1Oc2ccc(NS(=O)(=O)c3ccc(C)cc3)cc2C(=O)N([C@@H](C)CO)C[C@H]1C	none
C[C@H]1CN([C@@H](C)CO)C(=O)c2cccc(NC(=O)Nc3ccccc3)c2O[C@@H]1CN(C)S(=O)(=O)c1ccccc1	none
C[C@@H]1CN([C@@H](C)CO)C(=O)c2cccc(NC(=O)Nc3ccccc3)c2O[C@H]1CN(C)Cc1ccc(Oc2ccccc2)cc1	ROS inducer 105.3
Cc1noc(-c2ccc3c(c2)OCO3)c1I	none
O=C(O)CCCCCC(=O)N/N=C/c1ccc(O)cc1Br	none
COc1ccc(C2=NN(S(C)(=O)=O)C(c3ccccc3OC)C2)cc1 (stereo unspecified)	ROS inducer 164
C[C@H]1CN([C@@H](C)CO)C(=O)Cc2cc(NC(=O)CCN3CCOCC3)ccc2O[C@@H]1CN(C)C	none
C[C@H]1CN([C@@H](C)CO)C(=O)c2cc(NC(=O)Cc3cn(C)c4ccccc34)ccc2O[C@@H]1CN(C)Cc1ccc(-c2ccccc2)cc1	ROS inducer 153
COc1cc(/C=C/C(=O)O)cc(OC)c1OC	none
COc1ccccc1NC(=O)CSc1nncn2c1cc1oc(C)cc12	ROS inducer 107
CC(c1ccccc1)n1c(SCC(=O)c2csc3ccccc23)n[nH]c1=O (stereo unspecified)	none
Cc1ccc(S(=O)(=O)Nc2ccc3c(c2)C(=O)N([C@H](C)CO)C[C@H](C)[C@H](CN(C)S(=O)(=O)c2cccs2)O3)cc1	none
COc1cc(CCC(=O)N2CCC=CC2=O)cc(OC)c1OC	ROS inducer 136.7
CC/C=C\C=C1\C(=O)C=CC1CCCCCCCC(=O)O (stereo unspecified)	ROS inducer 87.3
Cc1ccc(-n2ncc3c2ncn2nc(Cc4ccccc4)nc32)cc1	none
Cc1ccc(-c2nnc(N3CCOCC3)c3ccccc23)cc1S(=O)(=O)NC(C)(C)CO	none
CC(C)NC(=O)N(C)C[C@H]1OCCCC[C@@H](C)Oc2ccc(NC(=O)Nc3ccc4c(c3)OCO4)cc2C(=O)N([C@H](C)CO)C[C@@H]1C	none
C[C@H]1CN([C@@H](C)CO)C(=O)CCCn2cc(nn2)CO[C@H]1CN(C)C(=O)Nc1ccc(N2CCCCC2)cc1	none
C/C=C/[C@H](CCn1cc([C@H](O)c2ccccc2)nn1)[Si](C)(C)c1ccc(OC)cc1	ROS inducer 109.7
COC(=O)C1=C(C)NC(=O)NC1c1ccccc1OCC(=O)Nc1ccc(C)cc1 (stereo unspecified)	none
COc1ccc(NC(=O)N(C)C[C@H]2Oc3ccc(NS(=O)(=O)c4cccs4)cc3C(=O)N([C@H](C)CO)C[C@H]2C)cc1	none
O=c1cc(-c2ccccc2)oc2cccc(O)c12	none
O=C(c1ccccc1)N1CCc2c([nH]c3ccccc23)C1c1ccccc1 (stereo unspecified)	none
COc1ccc(S(=O)(=O)Nc2cccc3c2O[C@@H](CN(C)Cc2ccc(-c4ccccc4)cc2)[C@@H](C)CN([C@@H](C)CO)C3=O)cc1	none
Cc1ccc(-c2nnc3c4ccccc4c(C)nn23)cc1S(=O)(=O)NC(C)c1ccccc1 (stereo unspecified)	none
C[C@@H]1CN([C@H](C)CO)C(=O)Cc2cc(N(C)C)ccc2O[C@@H]1CN(C)Cc1ccc(C(=O)O)cc1	none
Cc1ccc(S(=O)(=O)N(C)C[C@@H]2Oc3ccc(NS(=O)(=O)c4cccs4)cc3CC(=O)N([C@H](C)CO)C[C@@H]2C)cc1	none
C[C@@H]1CN([C@H](C)CO)C(=O)c2cccc(NC(=O)Nc3ccccc3)c2O[C@H]1CN(C)Cc1ccc(Oc2ccccc2)cc1	none

Screens: PubChem, Broad Institute
